The full ranking holds about 33,000 sequences; the median of “e-score” is about -0.053, and the highest 2% start at about 0.38. The list comes from a sample in which the highest values are over-represented; it also holds similar and randomly drawn sequences.
target: T1, SIX1 homeodomain (reference allele) (human, UniProt Q15475 108-198); assay: universal protein binding microarray; Universal all-10-mer PBM (8x60K, AMADID 030236), 300 nM GST-tagged protein, Alexa Fluor 488 anti-GST; buffer, salt, pH and temperature not stated (as in Berger); high values mean tight binding; conditions: protein: ivt; tags: N-terminal GST; dsDNA, one strand shown
T1 sequence: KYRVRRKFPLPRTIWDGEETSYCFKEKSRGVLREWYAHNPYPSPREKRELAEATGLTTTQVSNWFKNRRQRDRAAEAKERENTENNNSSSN
Outline: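 Duplicate protein binding microarrays (universal 'all 10-mer', 8×60K format) were incubated with GST-tagged homeodomains at 300 nM final concentration. Binding was quantified as 8-mer E-scores with the Universal PBM Analysis Suite.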

Sequence | binding signal [E-score]
TAACACGA | 0.19 ± 0.0238
CGCGATAG | 0.199 ± 0.0163
ATATAGCG | 0.164 ± 0.0414
AGTGAGCC | 0.225 ± 0.0456
CCATGATC | 0.293 ± 0.0102
CATCCCCC | 0.199 ± 0.0656
GGGATACA | 0.383 ± 0.0303
GCGATCAC | 0.354 ± 0.0376
CTACACCA | 0.312 ± 0.0106
GAGGGGTA | 0.257 ± 0.0214
GAGTATAC | 0.262 ± 0.0252
TAGATACA | 0.25 ± 0.019
AAGGATCT | 0.267 ± 0.029
CTGAGCCC | 0.161 ± 0.049
ATCCCTTG | 0.271 ± 0.0326
ATCTGAGA | 0.292 ± 0.0452
TAGATATA | 0.323 ± 0.076
ATTGATAC | 0.465 ± 0.0161
TACCGATA | 0.375 ± 0.0115
CATCCTAC | 0.157 ± 0.0313
TCCGCCGA | 0.252 ± 0.00841
GACACCTC | 0.3967 ± 0.00186

Sequence | binding signal [E-score]
ATCCGAGC | 0.24 ± 0.00809
AGGGATAA | 0.292 ± 0.0171
GCATATTA | 0.249 ± 0.0567
ATAGGGGA | 0.287 ± 0.00909
AGTATACA | 0.294 ± 0.0103
TATGGTAA | 0.166 ± 0.0578
ATATAGTA | 0.304 ± 0.0257
ATCTACTG | 0.22 ± 0.0235
AGATCACG | 0.306 ± 0.0143
CATGTGAG | 0.152 ± 0.0831
GTGGATCA | 0.4 ± 0.0347
ATATGCGA | 0.276 ± 0.0349
ATCATTCG | 0.294 ± 0.00745
ATACCGCG | 0.377 ± 0.0129
CCGCCTGA | 0.228 ± 0.0274
ATCCTGTC | 0.228 ± 0.0128
ATCGGTCG | 0.225 ± 0.0271
ACGATATA | 0.296 ± 0.0641
GATATAGC | 0.368 ± 0.0388
GCGGATCC | 0.348 ± 0.0564
CAATATAC | 0.197 ± 0.0146
ATCGAGAC | 0.217 ± 0.013

Sequence | binding signal [E-score]
ATATCTGG | 0.298 ± 0.0486
TATACGCA | 0.304 ± 0.0184
AAGGGTGT | 0.32 ± 0.00631
AACTATAC | 0.24 ± 0.0587
AGAGATAT | 0.335 ± 0.0776
GATACAAC | 0.305 ± 0.0152
TATCACAA | 0.385 ± 0.049
CGTATTGA | 0.23 ± 0.0207
GAATATCA | 0.366 ± 0.0771
AAAGATAT | 0.351 ± 0.0934
GAGTATCA | 0.47 ± 0.0248
ATCACGAA | 0.172 ± 0.0453
ATCATTTG | 0.244 ± 0.0909
CAGGGCGA | 0.216 ± 0.0603
ATCCCCAC | 0.347 ± 0.0302
GGATAAAA | 0.166 ± 0.106
CGCATATA | 0.158 ± 0.0261
ACACCAAA | 0.263 ± 0.0137
ACGATCGT | 0.154 ± 0.0131
CCTCCGGA | 0.203 ± 0.0104
ACACCCCT | 0.327 ± 0.0413
CGATATCC | 0.476 ± 0.0109

Sequence | binding signal [E-score]
AACGATAT | 0.408 ± 0.0444
TACTCGCA | 0.154 ± 0.0249
GTGTATGA | 0.17 ± 0.0805
AAGATACG | 0.322 ± 0.0506
AACCGGAT | 0.316 ± 0.00955
GATCACTA | 0.371 ± 0.0113
GGGTGTGA | 0.158 ± 0.0496
ATCGCCTA | 0.232 ± 0.0537
CCGCTATA | 0.176 ± 0.0395
GATCCGCA | 0.411 ± 0.0362
ATATTACC | 0.259 ± 0.0572
AAGGGATC | 0.377 ± 0.0133
GATACCAA | 0.4303 ± 0.00174
CCTATCAG | 0.326 ± 0.00869
ATGATCAC | 0.309 ± 0.0105
AGTGACAC | 0.354 ± 0.0169
AATTAATA | 0.191 ± 0.0409
CGTATTAA | 0.222 ± 0.0926
CGTATTAG | 0.174 ± 0.0547
ATAATACG | 0.385 ± 0.0407
ATATCCGC | 0.43 ± 0.0222
